Reference: PubChem BioAssay
A number with no mark means an inactive call. Active and inactive are the calls of the source.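 How the source made its calls, unless noted: active means mean inhibition over 43.08%, the solvent-only control mean plus 3 SD; inactive means the rest.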

molecular target: Nuclear receptor coactivator 3 (Homo sapiens) (UniProt Q9Y6Q9); test: NCOA3 GAL4-fusion reporter inhibition – cell-based, luminescence, quadruplicate, confirmation (AID 588792); conditions: HEK293 GAL4-SRC3 luciferase reporter, at 3.6 µM, active compounds read high;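 further: 0% = DMSO treated cells and 100% = gossypol at 36 µM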
Sequence (Q9Y6Q9 whole entry, looked up, the tested form may be a part): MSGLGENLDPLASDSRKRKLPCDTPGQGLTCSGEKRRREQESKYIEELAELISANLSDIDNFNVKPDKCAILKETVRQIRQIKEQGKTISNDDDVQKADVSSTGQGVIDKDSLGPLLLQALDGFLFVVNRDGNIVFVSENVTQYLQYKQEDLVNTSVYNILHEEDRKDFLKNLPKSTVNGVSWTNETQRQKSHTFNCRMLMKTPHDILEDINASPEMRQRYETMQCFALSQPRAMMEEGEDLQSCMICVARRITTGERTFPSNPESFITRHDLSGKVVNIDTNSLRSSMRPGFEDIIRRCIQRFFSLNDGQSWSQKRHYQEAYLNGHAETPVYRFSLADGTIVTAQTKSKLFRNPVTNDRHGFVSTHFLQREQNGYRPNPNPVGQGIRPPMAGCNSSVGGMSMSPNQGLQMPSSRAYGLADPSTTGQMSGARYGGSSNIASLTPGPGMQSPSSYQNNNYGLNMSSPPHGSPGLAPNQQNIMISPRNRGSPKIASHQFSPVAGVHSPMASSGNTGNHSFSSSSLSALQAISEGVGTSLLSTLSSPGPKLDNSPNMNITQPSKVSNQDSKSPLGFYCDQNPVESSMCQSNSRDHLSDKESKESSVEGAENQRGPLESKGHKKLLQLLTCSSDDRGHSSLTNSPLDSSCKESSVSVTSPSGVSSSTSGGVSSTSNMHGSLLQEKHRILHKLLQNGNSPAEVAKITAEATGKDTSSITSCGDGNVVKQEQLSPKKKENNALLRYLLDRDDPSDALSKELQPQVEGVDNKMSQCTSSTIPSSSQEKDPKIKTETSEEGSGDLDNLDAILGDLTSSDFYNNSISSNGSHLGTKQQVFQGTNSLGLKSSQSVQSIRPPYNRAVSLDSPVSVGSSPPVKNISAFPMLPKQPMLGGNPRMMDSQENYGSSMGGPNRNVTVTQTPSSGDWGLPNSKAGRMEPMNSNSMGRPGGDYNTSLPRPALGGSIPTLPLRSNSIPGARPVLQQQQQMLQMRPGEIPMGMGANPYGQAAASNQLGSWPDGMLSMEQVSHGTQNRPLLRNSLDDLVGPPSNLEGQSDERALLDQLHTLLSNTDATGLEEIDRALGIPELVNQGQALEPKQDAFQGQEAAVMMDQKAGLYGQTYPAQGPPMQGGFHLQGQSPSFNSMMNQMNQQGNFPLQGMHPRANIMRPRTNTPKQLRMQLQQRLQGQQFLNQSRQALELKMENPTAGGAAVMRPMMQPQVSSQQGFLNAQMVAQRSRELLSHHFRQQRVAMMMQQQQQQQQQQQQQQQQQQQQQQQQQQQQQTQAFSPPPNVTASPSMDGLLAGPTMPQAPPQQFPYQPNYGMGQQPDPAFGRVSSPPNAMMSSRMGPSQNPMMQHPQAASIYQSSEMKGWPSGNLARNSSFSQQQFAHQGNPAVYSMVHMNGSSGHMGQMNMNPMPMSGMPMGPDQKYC

Row | SMILES | inhibition
1 | Nc1nc(CCl)nc(N(c2ccccc2)c2ccccc2)n1 | 18.4%
2 | Cc1nccc(-c2ccc(-n3cnc4ccccc43)cc2)n1 | 23.8%
3 | N#C/C(C(N)=O)=C1/CCc2ccccc2N1 | 21.2%
4 | COc1ccc(CNC(=O)[C@H](Cc2ccccc2)NC(=O)C2CCN(C(=O)[C@H](C)N)CC2)cc1 | 12.2%
5 | Cc1ccccc1OCc1n(CC(=O)OC2CC(C)CCC2C(C)C)c2ccccc2[n+]1C (stereo not given) | 13%
6 | N#Cc1c(NCc2ccccc2)ccnc1Cl | 27.5%
7 | Cc1cccc(Nc2ncnc(N)c2[N+](=O)[O-])n1 | 24.9%
8 | Cc1ccc(-c2c[n+](Cc3cccc(Cl)c3)c3n2CCC3)cc1 | -6.57%
9 | COc1ccc2nc(NC(=O)C3CCN(S(=O)(=O)c4cccs4)CC3)sc2c1 | 20.3%
10 | NC(=O)c1sc2nc3c(c(-c4ccco4)c2c1N)CCCC3 | 59.8% (active)
11 | O=C(Nc1ccc([N+](=O)[O-])cc1)Nc1nc(-c2ccc(Cl)s2)cs1 | 60.4% (active)
12 | O=C(NNC(=O)c1cccnc1SCc1cccc([N+](=O)[O-])c1)c1ccccn1 | 34.4%
13 | Cc1cc(C(C)(C)C)cc(C)c1Cn1c2[n+](c3ccc(C(F)(F)F)cc31)CCCCC2 | 11%
14 | O=C1c2cccc(NCCNCCO)c2C(=O)c2cccc(NCCNCCO)c21 | -30.9%
15 | O=C1OCCC1Sc1nnc(-c2ccc(Cl)cc2Cl)o1 (stereo not given) | 0.88%
16 | CC(=O)c1c(C)[nH]c(C(=O)CSc2nc3ccccc3n2C)c1C | 2.74%
17 | COc1ccc(C)cc1NC(=O)CN1C(=O)CSc2ccc(S(=O)(=O)N3CCCC3)cc21 | 4.25%
18 | Cn1nc(C(F)(F)F)c(-c2ccccc2)c1NC(=O)c1cccnc1 | 18.6%
19 | CC[C@H](C)Cc1cn([C@@H](CCCCNC(=O)OC(C)(C)C)C(=O)NCCCCCCCCCCC(=O)N2CCN(C(=O)OC(C)(C)C)CC2)nn1 | 17.9%
20 | Cc1ccc(NC2=C/C(=N/S(=O)(=O)c3cccs3)c3ccccc3C2=O)cc1 | 85% (active)

Row | SMILES | inhibition
21 | CC(=O)Nc1ccc(S(=O)(=O)NCCSCc2ccccc2Cl)cc1 | 12.3%
22 | CC1=C/C(=N\OS(=O)(=O)c2ccccc2)C(C)=CC1=O | 19.7%
23 | COc1ccc(-c2cc(C(=O)N3CCN(c4ncccn4)CC3)c3ccccc3n2)c(OC)c1 | 0.79%
24 | CC(=O)c1ccc(Nc2c3c(nc4ccccc24)CCCC3)cc1 | 32.7%
25 | Cn1c(=O)n(C)c2cc(NS(=O)(=O)c3ccc(C(C)(C)C)cc3)ccc21 | 16.6%
26 | CC(=O)N(Cc1ccc(F)cc1)C1=C(NCc2ccccc2)C(=O)c2ccccc2C1=O | 30.9%
27 | COc1cc2c(C#N)c(N3CCOCC3)nc(N)c2c(N)n1 | -5.11%
28 | CC(C)C[C@H]1CNC(=S)N1C[C@H]1CCCN1C[C@H](Cc1ccc(O)cc1)N1C[C@H](CC(C)C)N(CC2CCCCCC2)C1=S | 21.1%
29 | CCOc1cc(N2CCOCC2)c(OCC)cc1NC(=O)c1cc(-c2ccco2)nc2ccccc12 | 17.5%
30 | CCN(C(=O)COC(=O)c1ccccc1Cc1ccccc1)c1c(N)n(Cc2ccccc2)c(=O)[nH]c1=O | 6.67%
31 | Cc1ccc(NC(=O)C2CCN(c3ncnc4c3nc3n4CCCCC3)CC2)cc1Cl | -20.6%
32 | Cc1cc(SCC(=O)N/N=C/c2ccc(O)cc2O)c(C)cc1Br | 20.6%
33 | S=c1[nH]nc(C2CCCCC2)n1/N=C/c1ccco1 | -2.38%
34 | O=C(Nc1cc(C(=O)N2CCCC2)ccc1N1CCCC1)c1ccccc1F | 27.3%
35 | CC1CCCC=CC2CC(OC(=O)CN(C)C)CC2C(O)C=CC(=O)O1 (stereo not given) | 65.1% (active)
36 | C#CCOCCOCCOCCNc1nc(N2CCN(C(=O)Cn3cc(CCCN=C(N)N)nn3)CC2)nc(N2CCN(C(=O)[C@H](C)n3cc(CCCN=C(N)N)nn3)CC2)n1 | 3.42%
37 | CCCCNC1C(CC)C(CCC)C(C#N)(C#N)C1(C#N)C#N (stereo not given) | 3.79%
38 | COc1ccc(NC(=O)c2cc3c(-c4ccc(OC)c(OC)c4)nn(C)c3s2)cc1OC | 10.7%
39 | O=C(NC1CCCC1)c1cc(COc2ccc3ncccc3c2)on1 | 19.7%
40 | CC(C)C(=O)N1CCN(c2ccc(NC(=O)COc3ccccc3[N+](=O)[O-])cc2)CC1 | 12.7%

test system: transactivating tegument protein VP16 (Human herpesvirus 1), Gal4-VP16 luciferase reporter; test: repression of VP16-driven luciferase reporter – cell-based, luminescence, high throughput, counter-screen for SRC3 inhibitor project (AID 588794; in the data active means inhibition above about 30%); conditions: mammalian cells, at 3.6 µM, active compounds read high

Row | SMILES | inhibition
41 | Nc1nc(CCl)nc(N(c2ccccc2)c2ccccc2)n1 | 15.9%
42 | Cc1nccc(-c2ccc(-n3cnc4ccccc43)cc2)n1 | 12.4%
43 | N#C/C(C(N)=O)=C1/CCc2ccccc2N1 | -2.45%
44 | COc1ccc(CNC(=O)[C@H](Cc2ccccc2)NC(=O)C2CCN(C(=O)[C@H](C)N)CC2)cc1 | -2.01%
45 | Cc1ccccc1OCc1n(CC(=O)OC2CC(C)CCC2C(C)C)c2ccccc2[n+]1C (stereo not given) | 22.8%
46 | N#Cc1c(NCc2ccccc2)ccnc1Cl | 15.9%
47 | Cc1cccc(Nc2ncnc(N)c2[N+](=O)[O-])n1 | 4.32%
48 | Cc1ccc(-c2c[n+](Cc3cccc(Cl)c3)c3n2CCC3)cc1 | 18.4%
49 | COc1ccc2nc(NC(=O)C3CCN(S(=O)(=O)c4cccs4)CC3)sc2c1 | 15.2%
50 | NC(=O)c1sc2nc3c(c(-c4ccco4)c2c1N)CCCC3 | 32.4% (active)
51 | O=C(Nc1ccc([N+](=O)[O-])cc1)Nc1nc(-c2ccc(Cl)s2)cs1 | 71.6% (active)
52 | O=C(NNC(=O)c1cccnc1SCc1cccc([N+](=O)[O-])c1)c1ccccn1 | 30.1% (active)
53 | Cc1cc(C(C)(C)C)cc(C)c1Cn1c2[n+](c3ccc(C(F)(F)F)cc31)CCCCC2 | 21.3%
54 | O=C1c2cccc(NCCNCCO)c2C(=O)c2cccc(NCCNCCO)c21 | 37.6% (active)
55 | O=C1OCCC1Sc1nnc(-c2ccc(Cl)cc2Cl)o1 (stereo not given) | 1.16%
56 | CC(=O)c1c(C)[nH]c(C(=O)CSc2nc3ccccc3n2C)c1C | 11.8%
57 | COc1ccc(C)cc1NC(=O)CN1C(=O)CSc2ccc(S(=O)(=O)N3CCCC3)cc21 | 3.04%
58 | Cn1nc(C(F)(F)F)c(-c2ccccc2)c1NC(=O)c1cccnc1 | 11.4%
59 | CC[C@H](C)Cc1cn([C@@H](CCCCNC(=O)OC(C)(C)C)C(=O)NCCCCCCCCCCC(=O)N2CCN(C(=O)OC(C)(C)C)CC2)nn1 | 22.5%
60 | Cc1ccc(NC2=C/C(=N/S(=O)(=O)c3cccs3)c3ccccc3C2=O)cc1 | 82% (active)

Row | SMILES | inhibition
61 | CC(=O)Nc1ccc(S(=O)(=O)NCCSCc2ccccc2Cl)cc1 | 17.1%
62 | CC1=C/C(=N\OS(=O)(=O)c2ccccc2)C(C)=CC1=O | 9.07%
63 | COc1ccc(-c2cc(C(=O)N3CCN(c4ncccn4)CC3)c3ccccc3n2)c(OC)c1 | -9.7%
64 | CC(=O)c1ccc(Nc2c3c(nc4ccccc24)CCCC3)cc1 | -3.62%
65 | Cn1c(=O)n(C)c2cc(NS(=O)(=O)c3ccc(C(C)(C)C)cc3)ccc21 | 14.9%
66 | CC(=O)N(Cc1ccc(F)cc1)C1=C(NCc2ccccc2)C(=O)c2ccccc2C1=O | 31.9% (active)
67 | COc1cc2c(C#N)c(N3CCOCC3)nc(N)c2c(N)n1 | 0.07%
68 | CC(C)C[C@H]1CNC(=S)N1C[C@H]1CCCN1C[C@H](Cc1ccc(O)cc1)N1C[C@H](CC(C)C)N(CC2CCCCCC2)C1=S | 16.3%
69 | CCOc1cc(N2CCOCC2)c(OCC)cc1NC(=O)c1cc(-c2ccco2)nc2ccccc12 | 8.51%
70 | CCN(C(=O)COC(=O)c1ccccc1Cc1ccccc1)c1c(N)n(Cc2ccccc2)c(=O)[nH]c1=O | 13.9%
71 | Cc1ccc(NC(=O)C2CCN(c3ncnc4c3nc3n4CCCCC3)CC2)cc1Cl | -3.54%
72 | Cc1cc(SCC(=O)N/N=C/c2ccc(O)cc2O)c(C)cc1Br | 23.2%
73 | S=c1[nH]nc(C2CCCCC2)n1/N=C/c1ccco1 | -11.2%
74 | O=C(Nc1cc(C(=O)N2CCCC2)ccc1N1CCCC1)c1ccccc1F | 13.1%
75 | CC1CCCC=CC2CC(OC(=O)CN(C)C)CC2C(O)C=CC(=O)O1 (stereo not given) | 71.2% (active)
76 | C#CCOCCOCCOCCNc1nc(N2CCN(C(=O)Cn3cc(CCCN=C(N)N)nn3)CC2)nc(N2CCN(C(=O)[C@H](C)n3cc(CCCN=C(N)N)nn3)CC2)n1 | 0.02%
77 | CCCCNC1C(CC)C(CCC)C(C#N)(C#N)C1(C#N)C#N (stereo not given) | 20%
78 | COc1ccc(NC(=O)c2cc3c(-c4ccc(OC)c(OC)c4)nn(C)c3s2)cc1OC | 10.5%
79 | O=C(NC1CCCC1)c1cc(COc2ccc3ncccc3c2)on1 | 43.3% (active)
80 | CC(C)C(=O)N1CCN(c2ccc(NC(=O)COc3ccccc3[N+](=O)[O-])cc2)CC1 | 28.6%
